Assay outcomes (PubChem BioAssay)
Only some compounds are listed: those with a hit (about 19% of all), similar ones and a draw of the others.
TDP1 inh: TDP1 (human) enzyme inhibition; recombinant TDP1, AlphaScreen DNA substrate cleavage; AID 485290; Q9NUW8; Potency, µM (top dose mostly 130 µM), inactives show at the highest dose activity change, negative = inhibition, actives largely listed as inhibitors; 350,000 tested, 0.28% active; also: potency is read from the fitted curve at half-maximal effect; % is scaled to controls: 0 for no effect and ±100 for the full control effect; nearly all actives have a fitted effect of over 40% in size
Target sequence (Q9NUW8 whole entry, looked up): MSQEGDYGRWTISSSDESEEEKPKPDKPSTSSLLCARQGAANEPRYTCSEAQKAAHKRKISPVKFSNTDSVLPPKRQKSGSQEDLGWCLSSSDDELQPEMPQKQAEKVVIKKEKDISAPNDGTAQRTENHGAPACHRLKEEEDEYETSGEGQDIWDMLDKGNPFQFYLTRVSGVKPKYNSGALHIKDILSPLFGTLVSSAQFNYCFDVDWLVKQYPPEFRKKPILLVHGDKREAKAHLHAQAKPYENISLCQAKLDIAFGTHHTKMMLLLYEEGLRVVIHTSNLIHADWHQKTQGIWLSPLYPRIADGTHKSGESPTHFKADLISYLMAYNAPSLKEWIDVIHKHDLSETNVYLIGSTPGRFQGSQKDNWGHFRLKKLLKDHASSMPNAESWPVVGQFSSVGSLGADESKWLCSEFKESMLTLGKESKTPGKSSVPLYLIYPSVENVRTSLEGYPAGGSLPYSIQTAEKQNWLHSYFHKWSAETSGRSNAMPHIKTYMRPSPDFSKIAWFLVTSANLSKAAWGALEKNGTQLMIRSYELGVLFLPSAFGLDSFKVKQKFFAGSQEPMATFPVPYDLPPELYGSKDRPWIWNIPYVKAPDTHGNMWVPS
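Signal: AlphaScreen proximity between streptavidin donor and anti-FITC acceptor beads on intact substrate. Reaction: Tdp1 1 nM, substrate 15 nM final, 5 min RT after 15 min compound preincubation.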
TDP1 cell noCPT: qHTS for Inhibitors of human tyrosyl-DNA phosphodiesterase 1 (TDP1): qHTS in cells in absence of CPT; DT40 Tdp1-/- hTDP1 cells, no CPT, ATP luminescence, 48 h; Potency, µM (doses to about 46.2 µM), without a hit: at the top dose activity change, negative = growth inhibition, actives largely listed as inhibitors; 420,000 tested, 15% active; AID 686978, 2013; also: potency is read from the fitted curve at half-maximal effect; % is scaled to controls: 0 for no effect and ±100 for the full control effect; nearly all actives have a fitted effect of over 55% in size
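Chicken DT40 Tdp1-/- cells complemented with human TDP1, screened without camptothecin (DMSO vehicle only), 400 cells/well. Compounds pin-transferred, cells incubated at 37 °C for at least 48 hr. Growth read as ATP-dependent luminescence (CellTiter-Glo, 30 min at RT).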
DT40 TDP1 CPT: DT40-hTDP1 cell growth loss with CPT; chicken DT40 Tdp1-/-;hTDP1 cells + 20 nM CPT, ATP luminescence, 48 h; Potency, µM (doses to about 46.2 µM), inactives show at the top dose activity change, negative = growth inhibition, actives largely listed as inhibitors; 420,000 tested, 12% active; AID 686979; also: potency is read from the fitted curve at half-maximal effect; % is scaled to controls: 0 for no effect and ±100 for the full control effect; nearly all actives have a fitted effect of over 55% in size
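Chicken DT40 Tdp1-/- cells complemented with human TDP1, 400 cells/well, exposed to compounds plus 20 nM camptothecin for at least 48 h at 37 C; viability read as ATP content by CellTiter-Glo luminescence.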
IL1B secr inh: inhibitors of inflammasome signaling (IL-1 beta secretion); activity change, % at 57.5 µM; AID 743279; 360,000 tested, 4.7% active; THP-1 LPS/ATP IL-1B secretion, AlphaLISA, 16 h; active compounds read low; in the data active = activity change below about -50%; inconclusive = mostly about -30% to -49%; also: % is scaled to controls: 0 for no effect and ±100 for the full control effect
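Secreted IL-1B measured by AlphaLISA bead assay after 16 h compound exposure of THP-1 cells; compounds (final up to 57.5 uM) added 1 h before LPS (250 ng/mL) and ATP (1.25 mM) stimulation; lower signal means less secretion.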
HepG2 tox: kills HepG2 cells in TGF-b inhibitor counter-screen; Potency, µM (top dose mostly 46.1 µM), without a hit: at the highest dose activity change, negative = cytotoxicity, usual class: cytotoxic; HepG2 CAGA-GFP viability, ATP luminescence, 18 h; AID 588856; 410,000 tested, 0.76% active; also: potency is read from the fitted curve at half-maximal effect
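HepG2 CAGA-GFP cells (1000/well, DMEM with 1% FBS) received compound, then TGF-beta at 500 pg/mL final, and were incubated 18 hours at 37 degrees C. Viability was read by CellTiter-Glo luminescence. Media-only wells were set as complete cell-killing and DMSO as no toxicity.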
TGFb inhibitor: blocks TGF-b signaling; 410,000 tested, 1.2% active; AID 588855; Potency, µM (highest dose often 46.1 µM), for the others: top-dose activity, negative = inhibition, actives largely listed as inhibitors; HepG2 CAGA-GFP TGF-b/SMAD3 reporter, GFP fluorescence, 18 h; TGF-beta stimulated, 500 pg/mL final; also: potency is read from the fitted curve at half-maximal effect; % is scaled to controls: 0 for no effect and ±100 for the full control effect; nearly all actives have a fitted effect of over 65% in size
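GFP signal (ex488/em500-530) from TGF-beta-stimulated HEPG2 CAGA-GFP cells, 500 pg/mL final, 18 h at 37 degrees C in DMEM plus 1% FBS, normalized to unstimulated and DMSO-stimulated controls.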
* hit, by the source's call; ? = inconclusive; . = no result shown. Unless noted, calls follow the shape of the dose curve; as a rule, active = well fitted curve in the direction sought with a large enough effect; inconclusive = small, poorly fitted or top-dose-only effect, or another doubt; inactive = no such curve, though single readings can be large; an effect the other way counts as inactive or inconclusive.

SMILES | TDP1 inh | TDP1 cell noCPT | DT40 TDP1 CPT | IL1B secr inh | HepG2 tox | TGFb inhibitor
CC(/C=N/Nc1nc(N2CCCCC2)nc(N2CCCCC2)n1)=C\c1ccccc1 | -3% | -24% | ? | 1 | 0% | 1%
COc1ccc(S(=O)(=O)c2c(Nc3ccc(F)cc3)sc(C(=O)c3ccc(C)cc3C)c2N)cc1 | 9% | ? | ? | . | -2% | -25%
O=C(COc1ccc(Cl)cc1[N+](=O)[O-])N/N=C/c1cccs1 | 2% | 29µM* | -19% | -20 | -19% | -21%
O=S1(=O)c2c(F)cccc2OC(COCc2ccccc2)CN1C1CCCC1 (stereo not given) | . | 21µM* | ? | -6 | -3% | ?
CSc1nc(N)nc2c1ncn2CC(=O)N1CCN(Cc2c(C)cc(C)cc2C)CC1 | 0% | 0.82µM* | 1.8µM* | 37 | -14% | -26%
COc1cccc(Cn2c(=O)c(-c3cccs3)nc3cnc(OCc4ccccc4)nc32)c1 | . | 18% | -2% | . | . | .
COc1ccc(CC(=O)NCC(c2ccc(N(C)C)cc2)N2CCOCC2)cc1 (stereo not given) | 1% | ? | ? | . | -34% | -33%
COc1ccc(C(=O)OCC(=O)c2ccc[nH]2)cc1 | 1% | -9% | 2% | -17 | -2% | 0%
CCOc1ccc(OCCC(=O)OCC(=O)N(CC)c2c(N)n(Cc3ccccc3)c(=O)[nH]c2=O)cc1 | . | ? | ? | -1 | 2% | 6%
CCOC(=O)/C(=C\c1ccccc1)C(=O)c1cc(C(C)=O)c(Nc2ccccc2)s1 | -1% | 9.2µM* | 8.2µM* | -101* | 3.2µM* | -9%
Cc1nn(C)c2c1c(C(F)(F)F)cc(=O)n2C(C)C(=O)Nc1ccccc1F (stereo not given) | 3% | -26% | ? | . | -12% | -6%
COc1ccc(C(=S)N2CCOCC2)cc1OS(=O)(=O)c1ccc(Br)cc1 | 4% | ? | ? | -7 | -22% | -3%
Cc1cscc1-c1cc2nc(NCCCN(C)C)n(C)c(=O)c2s1 | . | ? | 16µM* | ? | -11% | -8%
COc1cc(CNCCCN2CCOCC2)ccc1OCC(=O)Nc1cccc(C(F)(F)F)c1 | 3% | ? | ? | ? | -37% | 25%
CCOC(=O)c1c(C)[nH]c(C(=O)OCc2ccc(F)cc2)c1C | 0% | 2% | -9% | -22 | -16% | 7%
Oc1ccc(N=Nc2ccc3c(c2)OCCO3)c2cccnc12 | 13% | 1.6µM* | 1.3µM* | 44 | 1% | 4%
COc1ccc(O)c(/C=c2/sc3nc4cc(C)c(C)cc4n3c2=O)c1 | 3% | 16µM* | 16µM* | 15 | 2% | ?
CCOc1ccc(-n2c(C)cc(/C=N/Nc3nc(C)cc(=O)[nH]3)c2C)cc1 | 10% | 12µM* | 16µM* | -3 | -9% | -15%
Cc1ccc(S(=O)(=O)Oc2ccccc2/C=N/N=C(N)N)cc1 | 10% | 18µM* | ? | -127* | -74% | ?
C/C(=N\NC(=S)NCc1ccccc1)c1ccc2ccccc2c1 | 10% | 7.3µM* | 6.5µM* | 16 | -30% | -4%
COc1cc(/C=C2\SC(=S)N(NC(C)=O)C2=O)ccc1OC(=O)c1ccco1 | 5% | ? | ? | -9 | -13% | -7%
COc1ccc2c(c1)O[C@@H](c1ccc3c(c1)OCO3)[C@H](OC(=O)Nc1ccc(C)c(Br)c1)C2=O | 9% | . | . | . | . | .
O=C(Nc1ccc(-c2cscn2)cc1)C1CCCN(Cc2ccccc2)C1 (stereo not given) | 4% | ? | ? | 15 | -6% | -25%
